The record followed here is PubChem BioAssay (NCI).

Some test systems named below: NCI-H23 lung; NCI-H226 lung; NCI-H322M lung; HOP-62 NSCLC; NCI-H460 lung; HOP-92 NSCLC; NCI-H522 lung; A549/ATCC NSCLC; 786-0 renal; COLO 205 colon; DU-145 prostate; K-562 leukemia; MALME-3M melanoma; MDA-MB-231 breast; RXF 393 renal; SF-268 CNS; SF-295 CNS; SF-539 CNS; UACC-257 melanoma; M14 melanoma.
Holding throughout (assay): NCI-60 one-dose screen, 48 h (100 = growth as untreated, 0 = no growth, -100 = all killed)
Holding throughout (conditions): 10 µM unless noted

Each structure is given as a SMILES string. The panel holds about 83,000 compounds, 20% with a hit somewhere; the sample as a whole holds those more often.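 A percent growth of 40 corresponds to 60% growth inhibition; 0 means no net growth; -100 means all cells died. Active threshold: below 10.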 A number with no mark means an inactive call. Calls of active or inactive are those of the source.

For the molecule `COc1cc(C2CC(c3ccc(Nc4ccnc5cc(Cl)ccc45)cc3)=NN2C=O)cc(OC)c1OC` (stereo not given), the growth in the assay with NCI-H23 lung was 89.2%; with NCI-H226 lung, 102%; with NCI-H322M lung, 107%; in the assay on HOP-62 NSCLC it was 84.4%; in the assay with NCI-H460 lung, 57.2%; in the assay on HOP-92 NSCLC, -3.68% (active). Besides, the growth in the assay on NCI-H522 lung was 71.7%; in the assay on A549/ATCC NSCLC it was 72.4%; with 786-0 renal, 63.8%; in the assay with COLO 205 colon it was 95.6%; in the assay with DU-145 prostate, 66.4%; in the assay with K-562 leukemia, 26%. Further, the growth in the assay on MALME-3M melanoma is 25.2%; in the assay on MDA-MB-231 breast, 85.8%; in the assay on RXF 393 renal it was 83.6%; with SF-268 CNS, 90.1%; in the assay on SF-295 CNS it was 75.2%; in the assay on SF-539 CNS, 73.2%. In addition, the growth in the assay on UACC-257 melanoma is 60.1%; in the assay with M14 melanoma, 75.1%.
For the molecule `O=C(CC(SCc1ccccc1)c1ccccc1)c1ccccc1` (stereo not given), the growth in the assay with NCI-H23 lung was 84.6%; in the assay with NCI-H226 lung, 87.6%; with NCI-H322M lung, 97.1%; with HOP-62 NSCLC it was 91.7%; with NCI-H460 lung it was 103%; in the assay on HOP-92 NSCLC, 80.1%. For the same molecule, the growth was 111% in the assay with NCI-H522 lung; 101% in the assay with A549/ATCC NSCLC; 84% with 786-0 renal; 94.3% in the assay with COLO 205 colon; 95.5% with DU-145 prostate; 95.3% in the assay on K-562 leukemia. For the same molecule, the growth in the assay with MALME-3M melanoma is 98.5%; in the assay with MDA-MB-231 breast, 98.1%; in the assay on RXF 393 renal, 86.4%; with SF-268 CNS, 87.6%; in the assay on SF-295 CNS it was 94.1%; in the assay with SF-539 CNS it was 99%. Moreover, the growth with UACC-257 melanoma is 111%; in the assay on M14 melanoma it was 87%.
For `COC1=CC(=O)C[C@@H](C)[C@]12Oc1c(Cl)c(OC)cc(OC)c1C2=O`, the growth is 93.5% in the assay on NCI-H23 lung; 99.9% with NCI-H226 lung; 105% in the assay on NCI-H322M lung; 88.3% in the assay on HOP-62 NSCLC; 110% in the assay on NCI-H460 lung; 89.4% in the assay on HOP-92 NSCLC. In addition, the growth is 80.5% in the assay with NCI-H522 lung; 97.5% in the assay with A549/ATCC NSCLC; 99.2% with 786-0 renal; 106% in the assay with COLO 205 colon; 105% with DU-145 prostate; 32.9% with K-562 leukemia. Further, the growth in the assay with MALME-3M melanoma is 85.2%; with MDA-MB-231 breast it was 84.1%; in the assay on RXF 393 renal, 86.8%; with SF-268 CNS, 93.5%; in the assay with SF-295 CNS, 96.8%; in the assay on SF-539 CNS, 104%. The growth was 84.5% with UACC-257 melanoma and 66.3% with M14 melanoma.
Regarding `CCCCC1CCCCN1C(=O)OCC` (stereo not given), the growth is 102% in the assay with NCI-H23 lung; 121% with NCI-H226 lung; 101% in the assay on NCI-H322M lung; 103% in the assay on HOP-62 NSCLC; 107% in the assay on NCI-H460 lung; 88.5% with HOP-92 NSCLC. Further, the growth in the assay with NCI-H522 lung was 94.1%; in the assay on A549/ATCC NSCLC it was 95.1%; with 786-0 renal, 93%; with COLO 205 colon it was 102%; with DU-145 prostate, 108%; with K-562 leukemia it was 107%. Also, the growth in the assay with MALME-3M melanoma was 108%; in the assay on MDA-MB-231 breast, 107%; in the assay on RXF 393 renal it was 152%; in the assay with SF-268 CNS, 106%; with SF-295 CNS, 127%; in the assay with SF-539 CNS, 99.7%. The growth was 108% with UACC-257 melanoma and 101% in the assay with M14 melanoma.
For `C=C(C)[C@@H]1CC[C@]2(C(=O)NC3CCCCC3)CC[C@]3(C)[C@H](CC[C@@H]4[C@@]5(C)CCC(=O)C(C)(C)[C@@H]5CC[C@]43C)[C@@H]12`, the growth with NCI-H23 lung is 88.7%; in the assay with NCI-H226 lung, 74.6%; in the assay on NCI-H322M lung, 91.9%; in the assay with HOP-62 NSCLC it was 97.7%; with NCI-H460 lung it was 98.3%; with HOP-92 NSCLC it was 81.5%. The growth with NCI-H522 lung was 86.9%; with A549/ATCC NSCLC, 85.6%; with 786-0 renal, 85.7%; in the assay with COLO 205 colon, 103%; in the assay with DU-145 prostate, 104%; in the assay on K-562 leukemia, 84.2%. Besides, the growth is 84.2% with MALME-3M melanoma; 87.4% with MDA-MB-231 breast; 98.3% with RXF 393 renal; 94.3% in the assay on SF-268 CNS; 97.8% in the assay with SF-295 CNS; 96.1% in the assay with SF-539 CNS. Moreover, the figures for the growth in the assay on UACC-257 melanoma and in the assay on M14 melanoma were 94.2% and 97.7%, respectively.
Take `COc1cccc(-c2nn(-c3ccccc3)cc2-c2ccnc(NCCCNC(=O)c3ccc(F)cc3)c2)c1`: the growth in the assay on NCI-H23 lung was 53.1%; with NCI-H226 lung, 60.1%; in the assay with NCI-H322M lung, 80.8%; in the assay on HOP-62 NSCLC it was 35.6%; in the assay with NCI-H460 lung, 45.8%; with HOP-92 NSCLC, 57.4%. Besides, the growth with NCI-H522 lung was 51.8%; with A549/ATCC NSCLC it was 30.5%; in the assay with 786-0 renal it was 38.2%; in the assay on COLO 205 colon, 31.7%; in the assay with DU-145 prostate, 65.5%; in the assay with K-562 leukemia, 16.9%. Also, the growth in the assay on MALME-3M melanoma is 48.2%; in the assay with MDA-MB-231 breast it was 51.3%; in the assay with RXF 393 renal, 56.3%; in the assay with SF-268 CNS it was 53.7%; with SF-295 CNS, 36.5%; with SF-539 CNS, 68.3%. Besides, the growth in the assay on UACC-257 melanoma is 42.3%; in the assay with M14 melanoma, 20.3%.
Turning to `CC(=O)C(C)Cc1cc2c(cc1C)C(C)(C)CCC2(C)C` (stereo not given), the growth with NCI-H23 lung is 95.3%; in the assay with NCI-H226 lung, 99.5%; with NCI-H322M lung, 97.8%; with HOP-62 NSCLC, 82.4%; with NCI-H460 lung, 107%; with HOP-92 NSCLC it was 85.7%. Besides, the growth was 85.3% in the assay on NCI-H522 lung; 79.2% with A549/ATCC NSCLC; 95.2% with 786-0 renal; 105% in the assay on COLO 205 colon; 107% with DU-145 prostate; 105% in the assay on K-562 leukemia. Further, the growth with MALME-3M melanoma is 99%; with MDA-MB-231 breast, 109%; with RXF 393 renal, 104%; in the assay on SF-268 CNS, 100%; in the assay on SF-295 CNS, 102%; in the assay on SF-539 CNS it was 102%. In addition, the results for the growth in the assay on UACC-257 melanoma and with M14 melanoma were 79.1% and 88.1%, respectively.
